CYP2C19 inh: blocks human cytochrome P450 2C19 | P33261 | CYP2C19 Supersomes, luciferin-H EGE luminescence, 30 min | inhibition, % at 5 µM | 96,000 tested, 21% active | AID 778;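 active = CYP2C19 inhibition above a set limit at 5 µM in the primary screen, cut at about 50% in these data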;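 also: plate controls were negative control wells for no effect and 2.5 mM tranylcypromine positive control for full effect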
CYP2C19 activ: activators of human cytochrome P450 2C19 | P33261 | recombinant CYP2C19, luciferin-H EGE luminescence; hits give high values; 0 = fully inhibited enzyme, 1 = untreated enzyme | activation factor at 5 µM | 96,000 tested, under 10 active | AID 1025;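 active = activation factor of at least 2 at 5 µM in the primary screen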;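 also: 0 = wells with 2.5 mM tranylcypromine and 1 = vehicle-only wells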
PLK1 kinase inh: PLK1 (human) kinase inhibition. inhibition, % at 10 µM. recombinant PLK1 kinase, TR-FRET peptide phosphorylation. 97,000 tested, 0.53% active. P53350;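 active = inhibition of 50% or more in the single-concentration screen; inactive = inhibition below 50%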;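 also: 0% = DMSO max control and 100% = H-89 dihydrochloride min control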
PLK1 PBD inh: Plk1 (human) PBD binding inhibition. 97,000 tested, 0.13% active. inhibition, %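 (tested at about 20 µM)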. Plk1 PBD phosphopeptide binding, fluorescence polarization. P53350; in the data active = inhibition above about 34%, passing the limit was not always enough
CYP2C9 inhib: inhibitors of human CYP2C9; P11712; CYP2C9 Supersomes, luciferin-H conversion, luminescence; inhibition, % at 5 µM; 96,000 tested, 20% active;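 active = blocking of liver enzyme CYP2C9 beyond about 50% at 5 µM, limit read from the data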
CYP2C9 activ: activators of human CYP2C9; recombinant CYP2C9, luciferin-H conversion, luminescence; hits give high values; factor 1 = untreated enzyme, 0 = blocked; activation factor at 5 µM; P11712; 96,000 tested, 1.4% active;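 active = activation factor of 2 or more for CYP2C9 at a 5 µM dose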;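 also: 0 = sulfaphenazole-blocked wells and 1 = vehicle-only wells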
Active calls of the source: *; x = no result given. The list is not random: actives were taken first. Their share in the collection is about 28%.

SMILES	CYP2C19 inh	CYP2C19 activ	PLK1 kinase inh	PLK1 PBD inh	CYP2C9 inhib	CYP2C9 activ
O=C(c1cc(Cl)ccc1Cl)N1CCN(c2ccccn2)CC1	94*	0.1	-3	18	92*	0.1
CCCCC(=O)Nc1ccc2c(c1)oc1ccccc12	x	x	-4	3	x	x
Cc1nn(-c2ccccc2)c(C)c1/C=N/NC(=O)c1cc(-c2ccc(Br)s2)[nH]n1	77*	0.2	3	1	84*	0.2
CCCCSc1nc2sc3c(c2c(=O)[nH]1)CCC3	-1	1	-9	21	12	0.9
CCCn1nnc(NC(=O)c2ccc(Br)cc2)n1	56*	0.4	-9	10	15	0.9
O=C(CCCn1c(=S)[nH]c2ccccc2c1=O)NCc1ccco1	7	0.9	-10	-9	-11	1.1
Cc1cc(-c2ccccc2)nc(N(C)NC(=O)c2ccc(Cl)cc2)c1S(C)(=O)=O	2	1	1	5	40	0.6
CCOC(=O)Nc1ccc2c(c1)N(C(=O)N(C)C)c1ccccc1CC2	72*	0.3	-10	-7	92*	0.1
Cc1nn2c(-c3ccc(Cl)cc3)nnc2s1	56*	0.4	x	x	6	0.9
CC(C)(C)C(=O)NC(=S)NCCc1ccccc1	41	0.6	-6	-37	1	1
O=c1c(-c2ccccc2)n[nH]c2ccccc12	22	0.8	-3	-21	31	0.7
O=C(CSc1nc(C2CC2)nc2ccccc12)N1c2ccccc2Sc2ccc(C(F)(F)F)cc21	11	0.9	-11	-10	92*	0.1
CC(C)(C)C(=O)Nc1nnc(SCc2ccc(F)cc2)s1	68*	0.3	-7	-11	78*	0.2
CC(c1nnnn1C(C)(C)C)N(Cc1cccnc1)Cc1ccccc1Cl (centres undefined)	99*	0	0	-9	57*	0.4
CCCN=Cc1c(CCC)[nH]n(-c2nc3ccccc3s2)c1=O	13	0.9	-9	1	19	0.8
O=C1NC(=O)c2cc(NC(=O)C3CCCO3)ccc21 (centres undefined)	37	0.6	-12	2	86*	0.1
CCSc1nc2c(cnn2-c2ccc(C)cc2)c(=O)[nH]1	0	1	x	x	-19	1.2
CC(C)Cn1c(CN(C)Cc2ccccc2)nc2c1c(=O)n(C)c(=O)n2C	12	0.9	-9	0	81*	0.2
Cc1ccc(S(=O)(=O)N2CCN(C(=O)c3ccccc3)CC2)cc1	34	0.7	-12	3	12	0.9
O=C(Nc1cc(S(=O)(=O)N2CCCC2)ccc1Cl)C1=COCCO1	52*	0.5	2	-18	36	0.6
O=C(NC1CCCCCC1)C1CCN(c2nc3ccccc3o2)CC1	20	0.8	-12	-2	32	0.7
Cc1ccc(CS(=O)(=O)CCC(=O)NCCCN2CCCC2=O)cc1	-7	1.1	43	26	-5	1
CCOc1ccc(-n2cc(C(=O)N3CCCCCC3)c3cc(OC)c(OC)cc3c2=O)cc1	16	0.8	-15	12	37	0.6
CC(NC(=O)C(=O)NN=C1CCCCCCC1)c1ccccc1 (centres undefined)	-7	1.1	-13	17	-7	1.1
CCOC(=O)c1cccc(NC(=O)Cn2c(CC(=O)NC)nc3ccccc32)c1	25	0.8	-9	15	71*	0.3
SMILES	CYP2C19 inh	CYP2C19 activ	PLK1 kinase inh	PLK1 PBD inh	CYP2C9 inhib	CYP2C9 activ
CCCCCc1nnc(NC(=O)C(=O)OCC)s1	-14	1.1	-8	11	14	0.9
CCOC(=O)C1=C(C)NC(SCC(=O)O)=NC1c1ccccc1 (centres undefined)	16	0.8	x	x	16	0.8
Cc1nnc(NCCc2ccccc2)n(N)c1=O	-11	1.1	-2	34	-7	1.1
Cc1ccc2c(c1)nc(NCCO)n2C	9	0.9	3	14	20	0.8
CCOC(=O)N1CCC(N2Cc3cccc(C(=O)NCc4ccccn4)c3C2=O)CC1	74*	0.3	-1	-3	95*	0.1
CC(=O)C1=C(O)C(=O)N(c2cccnc2)C1c1ccc(Cl)cc1 (centres undefined)	1	1	-17	4	24	0.8
